Laboratory results published in PubChem BioAssay (NCI).
This is part of a sample that, as a whole, favours compounds with a hit. Of some 79,000 tested, about 15% had one in any assay. A number with no mark means an inactive call. The source made the active and inactive calls. Rule as the data show it: active = growth inhibition above about 70%; inactive = the rest.

Experiment: NCI Yeast Anticancer Drug Screen. Data for the sgs1 strain (AID 173);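 also: 0% = growth of vehicle-only control cultures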
Settings: S. cerevisiae sgs1 mutant, stronger effect = higher value
Method: Growth inhibition of yeast strains with defined genetic alterations is measured as a screen for potential anti-cancer activity. Selected strains with alterations in DNA damage repair or cell cycle control were exposed to compounds and growth inhibition was measured relative to vehicle treated controls. The strain used in this assay is sgs1

Compound	growth inhibition (at 1.2 µM) [%]	growth inhibition (at 3.7 µM) [%]	growth inhibition (at 11.0 µM) [%]	growth inhibition (at 33.0 µM)	growth inhibition (at 100.0 µM)
Cn1c(=O)c2ccccc2c2ccccc21	-2	-1	-2	43%	66%
CO[C@H]1C[C@](C)(O)Cc2cc3c(c(O)c21)C(=O)c1c(O)cc2c(c1C3=O)O[C@@H]1O[C@@]2(C)[C@H](O)[C@@H](N(C)C)[C@@H]1O	-28	-28	-24	-7%	2%
O=[N+]([O-])c1ccc2nc3ccccc3cc2c1	-2	13	36	80% (active)	97% (active)
Cc1[nH]c2ccccc2c1C(c1ccc(N)cc1)c1c(C)[nH]c2ccccc12	-12	-14	-19	-5%	62%
COc1cc(C2SCC(=O)N2c2ccc(-c3ccc(-n4c(-c5ccccc5)nc5ccccc5c4=O)cc3)cc2)cc(OC)c1OC (stereo not given)	-3	-1	2	-1%	-7%
Brc1ccc(-c2cc3c(cc2C2SCCS2)OCO3)cc1	3	9	5	52%	76% (active)
CC(C)c1cc(C(C)C)c(O)c(C([O-])[O-])c1.CC(C)c1cc(C(C)C)c(O)c(C([O-])[O-])c1.CC(C)c1cc(C(C)C)c(O)c(C([OH2+])[OH2+])c1.CC(C)c1cc(C(C)C)c(O)c(C([OH2+])[OH2+])c1.[Cu+2].[Cu+2].[OH3+].[OH3+]	-11	-19	27	78% (active)	93% (active)
N#CN=Nc1cc(Cl)c(N=NC#N)cc1Cl	-25	-15	-13	13%	94% (active)
